# Legend:
# Experiment in all cases: PBM binding z-score (relative to random genomic background probes); higher = stronger binding; sequences stand for … in GC…GCGATTGACAGCGTAGAATGAAGG
# [1] = test system: RARb homodimer (NR concentration 270 nM)
# Procedure, shortened: (§1)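 Antibodies against each partner of ligand-free nuclear receptor dimers (one per run) detected binding on custom Agilent 4×180K protein-binding microarrays after 1 h incubation. The double-stranded probes had 34-nt variable regions carrying direct-repeat seeds, single-nucleotide variants, half-site ablations and random human genomic background sequences. Binding z-scores, from regression-normalized fluorescence, use the random background probes as reference.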
# [2] = test system: RARg:RXRa (NR concentration 270 nM, RXRa partner concentration 90 nM)
# Procedure, shortened: as §1
# [3] = test system: RARg homodimer (NR concentration 270 nM)
# Procedure, shortened: as §1
# [4] = test system: RXRa DBDmut IVT, anti-RXR (DBD mutation: RXRa K156A/R161A, NR concentration 90 nM)
# Procedure, shortened: as §1
# [5] = test system: RXRa homodimer (NR concentration 180 nM)
# Procedure, shortened: as §1
# [6] = test system: THRa:RXRa (NR concentration 90 nM, RXRa partner concentration 90 nM)
# Procedure, shortened: as §1
# [7] = test system: THRa homodimer (NR concentration 90 nM)
# Procedure, shortened: as §1
# [8] = test system: VDR:RXRa (NR concentration 270 nM, RXRa partner concentration 90 nM)
# Procedure, shortened: as §1
# [9] = test system: VDR homodimer (NR concentration 270 nM)
# Procedure, shortened: as §1
Sequence,PBM binding z-score [1],PBM binding z-score [2],PBM binding z-score [3],PBM binding z-score [4],PBM binding z-score [5],PBM binding z-score [6],PBM binding z-score [7],PBM binding z-score [8],PBM binding z-score [9]
TCATATAGGTAAACGCTAGGTGAAAGTCCGATCT,0.416,0.628,0.523,1.63,0.944,1.52,0.385,1.03,0.251
ATCTCTAGGTAACAAGTTCAGTGATAGAGAGGAC,1.92,1.05,1.57,1.06,0.757,1.38,0.931,1.91,2.93
TCTATTAGTTGATTAGGGCATCCGAAACAGCGGA,0.405,0.611,0.418,1.08,0.604,0.428,0.317,0.719,0.435
ATCGAAAGGTCGTGAGGTGAGTAGACAGAAAGGC,2.99,4.61,3.94,1.15,5.39,3.28,1.3,3.35,0.659
ATCGCAAGGTCGACGAGGTGAGTATACACCGTTT,1.72,2.58,2.37,1.32,2.26,3.41,1.26,4.11,1.21
TAGCCTAGGTCAGGTCGGGCCAGTATACGCTATA,2.67,2.95,4.12,-0.81,1.62,3.92,0.761,1.03,0.0294
TTACCAAGGTGAAAGGTTGTTGATGCACGCCTTG,0.999,1.65,0.911,0.0428,2.58,2.15,0.748,1.15,0.0809
CGAACTAGGTCATTGACAGGAGAGTGAATAGTAA,2.29,3.65,4.2,2.21,2.23,2.48,0.629,1.62,0.844
CGAACTAGGTCAAGGTCAGTGAATCTCCGCACGC,4.79,5.23,6.17,2.29,4.11,3.86,3.15,3.19,2.14
CGAACGAGGGCATGAGTTGATCGCAAATGCCGAT,0.684,1.04,1.28,2.51,0.767,1.04,-0.361,1.34,1.79
CCTTACGGTTCAAGGTTATAGCACGGGTGGTACG,1.39,1.69,1.21,2.6,2.38,2.15,1.41,2.72,3.31
AGAATGAGGTTATATGTAGATCAGGGAAGAAAGT,1.34,1.69,1.09,1.74,2.1,2.44,1.22,1.43,1.24
CGTCCAAGGTCAAGGGTCAGTGAAGAGATGACGG,5.05,7.4,7.41,3.29,8.75,4.58,2.82,5.63,3.3
CTCGAAAGGTCGGTAGAGGTGAGTATACGGATAA,2.52,2.89,2.98,0.197,2.49,4.38,-0.139,2.05,0.0872
GCTGCTAGGTCTGGTTGGTCAGCTAACGGGTACG,0.178,-0.569,-0.564,-0.198,-0.753,-0.722,-0.243,-0.816,-0.214
CCTACCAGGCCAGGGTCACTCAAGCATTTCGCTT,2.84,3.13,2.44,-0.231,3.18,2.98,1.56,2.7,1.29
AATACAGGGTCACTAGGCCAGAATAGGTACGAAT,3.3,5.17,4.76,2.85,5.58,3.41,1.4,4.2,2.52
TAGCCTAGGTCAGATCGGGCCAGTAGACGCTATA,1.76,2.74,3.37,-0.78,1.2,3.76,-0.385,0.169,-0.53
AACTCTAGGTAACCAAGTTCAGTGAATGCCGAAC,0.982,0.219,0.32,0.853,0.269,1.34,0.572,3.64,2.11
AGTACGAGGGCACGCTGAGTTGATAGCAGAGTAG,1.41,2.07,2.38,2.3,1.2,1.92,0.295,2.29,2.17
AGAACGAGGGCACGCTGCGTTGATAGCAGAGTAG,1.06,1.55,2.21,1.81,1.3,1.71,-0.00562,0.741,0.888
ATATGTAGGTTAATGGTCATTCAGGTTGGTTCGC,1.75,1.02,1.11,0.788,1.14,0.905,0.945,1.32,1.34
TCGAGTAGGTTACCACTGGGGCATTCAGCTTTCT,0.339,0.939,0.436,0.044,0.129,0.242,-0.96,-0.368,-0.613
ATCTCTAGGTAACGAGTTCAGTGAAAGAGAGGAC,1.67,1.08,1.07,1.58,1.01,1.97,1.21,3.5,4.11
ACTAGTTGGTGAGCTGAGGTCACACACAATTCGG,3.86,3.85,3.11,0.874,4.01,4.44,5.07,3.55,3.31
ATCTCTAGGTACAGTTCAGTGAAAGATCGATAGA,0.899,0.55,0.987,1.95,0.449,0.634,0.0799,1.12,1.77

Sequence,PBM binding z-score [1],PBM binding z-score [2],PBM binding z-score [3],PBM binding z-score [4],PBM binding z-score [5],PBM binding z-score [6],PBM binding z-score [7],PBM binding z-score [8],PBM binding z-score [9]
CCACACAGGTGAAAGGTAACTCAGTCTGGTACGC,1.05,1.5,0.76,0.262,2.32,1.06,0.165,1.05,-0.208
GCTAGGAGGCCATTTGGGTCACTCAATGACGGGC,2.18,1.5,2.23,0.724,0.924,2.33,0.78,1.83,1.29
AGAATGAGGTTACCAAACATCAGGGAAACGCTTG,0.501,1.92,1.75,1.15,2.56,2.59,0.726,1.04,0.159
AGTACAGGGTCATCGTAGGCCAGAGTACGCACAG,3.81,5.65,5.22,3.47,6.42,4.59,1.57,5.08,3.92
TATACAGGGTCAAAGGCCAGCGTACGAATGTCGA,3.48,5.75,4.83,2.96,7.31,3.54,0.731,4.73,2.16
CCTAGTTGGTCCGGAGGTCACACACCGGATATGA,3.85,4.35,3.68,0.525,4.56,3.62,2.86,3.77,2.79
GCAGACAGGTTAAACGCAGGTAACTCAGGGTGGC,0.331,1.81,0.406,-0.0571,1.54,2.06,-0.519,0.135,-0.623
TCTTGTAGATCAGCAGATTAAGAAAGCTGGCCAA,-0.767,-0.275,-0.543,0.615,-0.121,-0.329,-0.892,0.172,-0.178
CGTCAAAGTTGAAGGTAACGTAACAGAAAGCAGC,0.588,0.945,1.11,0.128,0.848,0.402,-0.078,-0.0741,-0.0561
GGAACGAGGGCAAAGATGATAGCATCTGTCGACG,0.55,1.1,1.59,2.33,1.02,0.506,-0.734,0.573,0.578
TCTGCTAGGTCAACGATGGTAAGCTAATCTGCTA,2.66,3.8,4.83,0.819,2.4,2.62,0.291,1.82,-0.612
TGAATGAGGTTATAAGATCAGCGAACGTTGCAAA,0.0466,1.48,1.05,0.409,1.9,1.61,-0.141,0.842,0.262
TGTCAAAGTTCAAAAGTAACGTAAGTATCCACAC,3.09,5.13,5.21,4.25,4.57,1.86,-0.26,3.97,3.51
CCGACTGGAGCAGAAAGGTTACCATACCATCCGG,2.03,1.32,0.946,-0.179,1.8,0.977,-0.2,0.564,0.282
ATACCAAGTTGATCGTGAGGTCGTTGATACTAAC,1.39,1.26,0.677,1.34,1.08,2.75,2.33,2.68,3.08
ACTATTAGTTGAGACGAGGGCACCCGATAGGTTG,1.01,0.598,1.02,0.586,0.681,2.57,0.574,0.529,0.89
ATATGTAGGTTACATCCGGGTCATTCAGGCTATG,3.04,3.77,2.17,1.01,3.39,3.75,2.57,4.26,2.83
CCGACTGGGGGAAAGGTTACCATACTCAGTACGA,2.1,2.79,1.78,0.141,3.06,2.14,0.672,1.79,0.298
CTCGAAAGGTCGGTTGAAGTGAGTATACGGATAA,1.72,2.38,2.65,0.742,1.98,1.42,0.13,1.23,0.557
ACTATTAGTTGACTTAGGGCATCCGATACGACGC,0.597,0.218,0.979,0.909,0.613,0.97,0.239,0.439,0.435
CGAAGTAGGTCATCCAGGACAGTGAATACATTGA,3.03,4.24,4.88,2.13,3.36,3.64,1.46,5.12,2.37
TCTTGTAGATCAAGCAGGTTAAGATAGCCTGAGT,0.14,0.091,0.0595,0.547,0.359,0.324,-0.172,0.573,-0.247
GCTTACGGGTCAGAGGTTATAGCATGAATAGAAT,2.66,4.85,3.51,1.24,6.16,2.66,-0.0589,,0.979
GTACCAAGGTGAATAGGTCGTGGATGAGTAGGCG,2.29,3.12,1.51,-0.652,2.44,1.91,0.648,0.918,-0.0897
CCGACCGGGGCAAAGGTTACCATACTCAGTACGA,2.34,3.83,2.02,0.0663,4.51,2.47,0.202,,0.185
GGGACGAGGGCAAGTTGATAGCAGAGTTTGATGG,1.99,1.89,2.46,2.62,1.06,1.61,0.723,1.29,2.05

# — the supplement of paper PMC6555819
